From PubChem BioAssay
In the library only some 3.4% were active in any assay of this set; here they are far more common.
ssDAF-12 act = S. stercoralis DAF-12 activation, primary screen; HEK293 ssDAF-12/GRIP1 lit1-tk-luc reporter, luminescence; % of 3 µM dafachronic acid response; activation, % at 6.8 µM; 370,000 compounds, 1% hits; AID 652126;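 active = activation above the mean over all tested compounds plus 3 SD, cut at about 0.9% in these data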;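 also: 0% = DMSO-only wells and 100% = 3 µM delta7-dafachronic acid wells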
APP 5'UTR act = APP 5'UTR luciferase reporter activation | 190,000 compounds, 1% hits | AID 1276 | SH-SY5Y APP 5'UTR luciferase reporter, luminescence; zero percent = DMSO vehicle wells | activation, % at 2 µM;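 active = activation above a set limit, based on mean plus 3 SD of controls, cut at about 140% in these data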
NF-kB neuron act = raises NF-kB expression in human neuronal cells | 190,000 compounds, 1.6% hits | fold change at 12.5 µM | NF-kB reporter expression; active compounds read high; in the data active = fold change above about 3.3
hcDAF12 agonist = activates DAF-12 receptor from parasite H. contortus; HEK293 hcDAF-12 lit1-tk-luc reporter, luminescence; 0% DMSO, 100% Δ7-dafachronic acid; activation, % at 6.8 µM; 370,000 compounds, 1.4% hits;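 active = activation above the mean of all tested compounds plus 3 SD, cut at about 5.5% in these data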;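 also: 100% = response to 3 µM Δ7-dafachronic acid high control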
hgDAF-12 ag = agonists of H. glycines DAF-12 nuclear receptor. HEK293 GAL4-hgDAF12 UAS-luciferase reporter, agonist luminescence; normalized to butyrate control. activation, % at 6.8 µM. 370,000 compounds, 1.8% hits;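 active = activation above a cutoff set at the mean of all screened compounds plus 3 SD, cut at about 10% in these data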;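 also: 0% = DMSO wells and 100% = sodium butyrate wells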
An asterisk follows results filed as active.

`O=C(COc1ccccc1F)N/N=C1\CCCc2ccccc21` gave ssDAF-12 act 0, APP 5'UTR act 48, NF-kB neuron act 3, hcDAF12 agonist 5.8* and hgDAF-12 ag 10.
O=C1OCc2cc(NC(=O)C3CCCO3)ccc21 (stereo not drawn) was read as ssDAF-12 act -1, APP 5'UTR act -3, NF-kB neuron act 1.1, hcDAF12 agonist 5.8* and hgDAF-12 ag 4.
`CCC(=O)Nc1cccc(-c2nnc(-c3cccc(NC(=O)CC)c3)o2)c1` gave ssDAF-12 act -2, APP 5'UTR act 0, NF-kB neuron act 0.33, hcDAF12 agonist 0 and hgDAF-12 ag -3.
For Cc1c(NC(=O)c2cc(-c3ccccc3)nc3ccccc23)c(=O)n(-c2ccccc2)n1C the results were ssDAF-12 act -1, hcDAF12 agonist -1 and hgDAF-12 ag -4.
For Cn1c(=O)c2c(nc(CN3CCN(CCO)CC3)n2Cc2ccccc2Cl)n(C)c1=O the results were ssDAF-12 act -1, hcDAF12 agonist -1 and hgDAF-12 ag 4.
Screening O=C(Nc1cccc(Cl)c1)c1csc([C@H]2C[C@H](O)[C@@H](CO)O2)n1 returned ssDAF-12 act 0, hcDAF12 agonist 5 and hgDAF-12 ag 11*.
For COc1ccc(NC(=O)c2ccccc2O)c(OC)c1 the results were ssDAF-12 act 1, APP 5'UTR act 78, NF-kB neuron act 2.6, hcDAF12 agonist 5.8* and hgDAF-12 ag 9.
O=C(/C=C/c1ccc(F)cc1)Nc1nc2ccccc2[nH]1 was read as APP 5'UTR act 161* and NF-kB neuron act 1.9.
Screening Cc1cccc(-c2nc(-c3ccncc3)no2)c1 returned ssDAF-12 act 1, hcDAF12 agonist 3 and hgDAF-12 ag 11*.
`CCOc1cc(Br)cc(C(c2c(C(=O)O)[nH]c3ccccc23)c2c(C(=O)O)[nH]c3ccccc23)c1O` gave ssDAF-12 act -1, hcDAF12 agonist 5 and hgDAF-12 ag 2.
CC(=O)c1ccc(Nc2ccc(-c3ccccc3C)nn2)cc1 was read as ssDAF-12 act 0, APP 5'UTR act 58, NF-kB neuron act 3, hcDAF12 agonist 1 and hgDAF-12 ag 11*.
O=C(O)c1ccc(N/N=C/C=C/c2ccccc2[N+](=O)[O-])cc1 was read as ssDAF-12 act 3.6*, APP 5'UTR act 113, NF-kB neuron act 0.87, hcDAF12 agonist 5 and hgDAF-12 ag 12*.
O=C(COc1cccnc1[N+](=O)[O-])N1CCc2ccccc21 was read as ssDAF-12 act 0, APP 5'UTR act 33, NF-kB neuron act 1.4, hcDAF12 agonist 1 and hgDAF-12 ag 1.
`COC(=O)C[C@H]1CC[C@@H]2[C@H](COc3ccc(NC(=O)c4cccc(F)c4)cc3C(=O)N2C)O1` gave ssDAF-12 act -1, hcDAF12 agonist 1 and hgDAF-12 ag -1.
`COc1ccccc1CNc1cc(C)ccn1` gave ssDAF-12 act -1, hcDAF12 agonist 0 and hgDAF-12 ag -2.
Screening Cc1ccc2nc(-c3ccccc3)nc(SC(C)C(=O)NCc3cccs3)c2c1 (stereo not drawn) returned APP 5'UTR act -4 and NF-kB neuron act 5*.
For CCOc1ccc(-c2cc(C(=O)Nc3ccc(F)cc3)[nH]n2)c(C)c1 the results were ssDAF-12 act 0, hcDAF12 agonist 3 and hgDAF-12 ag 12*.
`CN(Cc1ccccc1F)C(=O)C1C2C=CC3(CN(Cc4ccccc4)C(=O)C13)O2` (stereo not drawn) gave ssDAF-12 act -1, hcDAF12 agonist 0 and hgDAF-12 ag -1.
Screening O=C(/C=C/c1cccs1)NNC(=O)c1cccc([N+](=O)[O-])c1 returned ssDAF-12 act 0, hcDAF12 agonist 3 and hgDAF-12 ag 3.
For CCN(CC)CCNC(=O)c1cc2c(-c3cccc(OC)c3)nn(C)c2s1 the results were ssDAF-12 act 1.2*, hcDAF12 agonist 5 and hgDAF-12 ag 4.
Screening NC(=O)c1sc(=S)n(-c2ccc(Br)cc2)c1N returned ssDAF-12 act 0, APP 5'UTR act 0, NF-kB neuron act 1, hcDAF12 agonist 6.5* and hgDAF-12 ag 1.
`Nc1c(C(=O)c2ccc(Br)cc2)oc2ccccc12` gave ssDAF-12 act 0, APP 5'UTR act 14, NF-kB neuron act 1.2, hcDAF12 agonist 5 and hgDAF-12 ag 10.
Screening CN(C(=O)COC(=O)CSc1ccc([N+](=O)[O-])cc1)C1CCS(=O)(=O)C1 (stereo not drawn) returned ssDAF-12 act 1.5*, hcDAF12 agonist 0 and hgDAF-12 ag -1.
Screening COc1ccc(C2CCC3(CCC(=O)N3CCOC(=O)NCc3ccc(Cl)cc3)CC2)cc1 (stereo not drawn) returned ssDAF-12 act -2, hcDAF12 agonist -4 and hgDAF-12 ag -4.
CCCCCN1CCCCC(NC(=O)c2ccc(F)cc2)C1=O (stereo not drawn) was read as ssDAF-12 act -1, hcDAF12 agonist -2 and hgDAF-12 ag -2.
Screening CCOC(=O)[C@]12CCCC=C1N(Cc1ccc(OC)cc1)C(=O)[C@@H]2CC(=O)NCc1ccccc1 returned ssDAF-12 act -1, hcDAF12 agonist -2 and hgDAF-12 ag 0.
Screening Cc1ccc(-n2nnnc2SCn2nnc3ccccc3c2=O)cc1 returned ssDAF-12 act 0, APP 5'UTR act 57, NF-kB neuron act 2.2, hcDAF12 agonist 1 and hgDAF-12 ag 13*.
Screening CN(C)S(=O)(=O)c1ccc(N2CCCC2)c(C(=O)Nc2nc3ccccc3s2)c1 returned ssDAF-12 act 1.9*, APP 5'UTR act 13, NF-kB neuron act 0.95, hcDAF12 agonist 4 and hgDAF-12 ag 3.
Screening CC1S/C(=N/N=C2CCC(C(C)(C)C)CC2)NC1=O (stereo not drawn) returned ssDAF-12 act 0, APP 5'UTR act 4, NF-kB neuron act 1.2, hcDAF12 agonist 2 and hgDAF-12 ag 12*.
Screening COc1ccccc1N/C=C/c1onc(C)c1[N+](=O)[O-] returned ssDAF-12 act 0, APP 5'UTR act 142*, NF-kB neuron act 1.5, hcDAF12 agonist 4 and hgDAF-12 ag 9.
`c1ccc2sc(SCc3ccc(-c4nnco4)cc3)nc2c1` gave ssDAF-12 act 0, APP 5'UTR act 121, NF-kB neuron act 4.2*, hcDAF12 agonist 3 and hgDAF-12 ag 7.
Screening C[C@@H]1OC(c2ccccc2)N(C)[C@H]2C[C@H]3c4[nH]c5cccc(-c6ccccc6)c5c4CCN3C[C@@H]12 (stereo partly drawn) returned ssDAF-12 act -1, hcDAF12 agonist -2 and hgDAF-12 ag 1.
`CCc1noc(C)c1C(=O)Nc1nc2ccc(F)cc2s1` gave ssDAF-12 act 0, hcDAF12 agonist 3 and hgDAF-12 ag 10.
`Cn1cccc1C(=O)NCCc1ccccc1` gave ssDAF-12 act 0, hcDAF12 agonist 4 and hgDAF-12 ag 13*.
COc1ccc(CNS(=O)(=O)/C=C/c2cc(C)ccc2CNC(=O)OC(C)(C)C)cc1 was read as ssDAF-12 act -2, hcDAF12 agonist -4 and hgDAF-12 ag -5.
